PubChem BioAssay (Tox21)
Inconclusive results are not listed. Active and inactive are the calls of the source. Calls follow the shape of the dose curve; as a rule, active = well fitted cell-killing curve with a large enough effect in the repeat runs; inconclusive = weak or mixed curves, or effect the other way; inactive = flat fitted curve, though single readings scatter.

Assay: Caspase-3/7 induction in HepG2 cells by small molecules, qHTS cell viability counter screen (AID 1346981); also: nearly all actives have a fitted effect of over 30% in size
Settings: CellTiter-Fluor fluorescence, 17 h; series mostly up to 92.4 µM; activity change, negative = cytotoxicity: at the top concentration
Text: U.S. Tox21 Program National Center for Advancing Translational Sciences [NCATS] NIH Chemical Genomics Center [NCGC] U.S. Environmental Protection Agency [EPA] National Institutes of Environmental Health Sciences [NIEHS] National Toxicology Program [NTP] U.S. Food and Drug Administration [FDA] Tox21 Assay Overview: Apoptosis is a process of programmed cell death and plays a central role in the development of multicellular organisms. It is a highly regulated process and induces cell death by activating caspases, which are the members of cysteine aspartic acid-specific protease (caspase) family. Caspases involved in apoptosis are classified by their mechanism of action as initiator caspases (caspase-2, -8, -9 and -10) and executioner caspases (caspase-3, -6, and -7). Inhibition of apoptosis results in number of cancers, autoimmune diseases, inflammatory diseases and viral infection. To identify small molecule compounds that induce apoptosis, a homogeneous, luminescent Caspase-Glo 3/7 assay was used. Wild type HepG2 cells were used to screen Tox21 libraries for identifying caspase-3/7 activity inducers. Also cytotoxicity of the compounds was tested in parallel by measuring the cell viability using CellTiter-Fluor assay system in the same wells.
Tox21 Assay Protocol Summary: HepG2 cells were dispensed at 2,000 per well in 5uL of culture medium into white solid bottom 1536-well plates (Corning Life Sciences, Corning, NY) using a Multidrop Combi (Thermo Scientific, Waltham, MA) dispenser. The assay plates were incubated at 37 C and 5% CO2 for 5hr, and then 23nL of compounds dissolved in DMSO and positive control were transferred using a Pintool station ([…], San Diego, CA). The assay plates were incubated at 37C and 5% CO2 for 17hr. For cytotoxicity read, after 16hr incubation at 37C, 1uL CellTiter-Fluor reagent (Promega Corporation, Madison, WI) was added to each well of the assay plates using Flying Reagent Dispenser (FRD, Aurora Discovery, San Diego, CA). After 1hr incubation at 37C and 5% CO2, the fluorescence signal was quantified using a ViewLux plate reader (PerkinElmer, Shelton, CT).
% is scaled to controls: 0 for no effect and ±100 for the full control effect; potency is read from the fitted curve at half-maximal effect.

SMILES | activity change, negative = cytotoxicity | Potency
O=C(O)CCCc1c[nH]c2ccccc12 | 0.279% (inactive) | 
O=S(=O)(Cl)c1c(Cl)cccc1Cl | 1.16% (inactive) | 
CCN(CC)C(=O)/C(C#N)=C/c1cc(O)c(O)c([N+](=O)[O-])c1 |  | 29.8 µM (active)
CC(C)N=C=NC(C)C | -0.902% (inactive) | 
CC(=O)c1ccc[nH]1 | 5.73% (inactive) | 
O=C(O)c1cccc(Oc2ccccc2)c1 | -0.107% (inactive) | 
CNCc1ccc(NC(=O)c2c[nH]c3c2C(=O)CCC3)cc1 | 1.48% (inactive) | 
C1CCCCC1 | -0.492% (inactive) | 
CSSc1ccoc1C | -0.805% (inactive) | 
CC(=O)OCC(=O)[C@@]1(OC(C)=O)[C@@H](C)C[C@H]2[C@@H]3C[C@H](F)C4=CC(=O)C=C[C@]4(C)[C@@]3(F)[C@@H](O)C[C@@]21C | -0.131% [at 42.5 µM] (inactive) | 
Nc1ccc(F)cc1 | 2.55% (inactive) | 
COc1ccc(/C=C/C(=O)c2ccc(OC)cc2OC)cc1 | -1.74% [at 42.5 µM] (inactive) | 
C[C@@H]1[C@H](O)[C@@H](C)/C=C/C=C\C=C\C=C\C=C\C=C\C=C\[C@H](O[C@@H]2O[C@H](C)[C@@H](O)[C@H](N)[C@@H]2O)C[C@@H]2O[C@](O)(C[C@@H](O)C[C@@H](O)[C@H](O)CC[C@@H](O)C[C@@H](O)CC(=O)O[C@H]1C)C[C@H](O)[C@H]2C(=O)O (stereo in doubt) |  | 48.6 µM (active)
CCCCCCCCCCCCCOC(=O)CCSCCC(=O)OCCCCCCCCCCCCC | 6.29% [at 19 µM] (inactive) | 
CNS(=O)(=O)c1cc(C(=O)N2CCC(CCN3C4CCC3CC(n3c(C)nc5ccccc53)C4)(c3cccc(F)c3)CC2)c(Cl)cc1F (stereo not given) |  | 13.7 µM (active)
CCOC(=O)c1ccc(NC(=O)CN2CCCCC2)cc1 | -1.05% [at 42.5 µM] (inactive) | 
O=C1c2ccccc2C(=O)c2c(O)ccc(O)c21 | 0.54% (inactive) | 
C[C@H](CS)C(=O)N1CCC[C@H]1C(=O)O | 4.67% [at 42.5 µM] (inactive) | 
[Cl][Nd]([Cl])[Cl] | -0.408% (inactive) | 
COC(=O)Nc1nc2ccc(C(=O)C3CC3)cc2[nH]1 | 0.134% [at 42.5 µM] (inactive) | 

SMILES | activity change, negative = cytotoxicity | Potency
FC(F)(F)C(F)(F)C(F)(F)C(F)(F)CCI | 3.7% [at 42.5 µM] (inactive) | 
C=CC(=O)O | 6.58% [at 42.5 µM] (inactive) | 
CCOC(=O)N1CCC(Nc2ccc(Cl)cc2N)CC1 | -0.806% [at 42.5 µM] (inactive) | 
CC(=O)NCCO | 0.68% (inactive) | 
CCCCCCCC/C=C\CCCCCCCC(=O)OCCO | -0.559% (inactive) | 
CN=C(N)NC(=O)Nc1c(C)cccc1C | 7.22% [at 42.5 µM] (inactive) | 
O=C(O)CNC(=O)c1ccccc1I | 3.09% [at 42.5 µM] (inactive) | 
CC(C)C1CCC(C(=O)N[C@H](Cc2ccccc2)C(=O)O)CC1 (stereo not given in full) | -0.0483% [at 42.5 µM] (inactive) | 
CNC1CCCN(c2c(F)cc3c(=O)c(C(=O)O)cn(C4CC4)c3c2OC)C1 (stereo not given) | 3.68% [at 42.5 µM] (inactive) | 
COc1cc(S(=O)(=O)Nc2ccccc2)c(OC)cc1N | 3.38% (inactive) | 
CCN(CC)c1ccc(C(=C2C=CC(=[N+](CC)CC)C=C2)c2ccc(S(=O)(=O)O)cc2S(=O)(=O)[O-])cc1 |  | 19.3 µM (active)
COc1ccc(C2C(=O)c3ccccc3C2=O)cc1 | -9.27% [at 42.5 µM] (inactive) | 
O=C1[C@@H]2[C@H]3CC[C@H](C3)[C@@H]2C(=O)N1CCCCN1CCN(c2ncccn2)CC1 | -1.97% [at 42.5 µM] (inactive) | 
CC(CN(CCN(CC(C)OCCO)CC(C)OCCO)CC(C)OCCO)OCCO (stereo not given) | -6.72% (inactive) | 
O=C(O)c1cc(Cl)cc(Cl)c1O | -2.15% (inactive) | 
Cc1ccc(NC(=O)N(C)C)cc1NC(=O)N(C)C | 2.65% (inactive) | 
CCCC(=O)OC(=O)CCC | 4.29% (inactive) | 
COc1ccc(-c2cc(=S)ss2)cc1 | -13.3% [at 42.5 µM] (inactive) | 
CN1CCCN(C(c2ccccc2)c2ccc(Cl)cc2)CC1 (stereo not given) |  | 23.7 µM (active)
CC1C(C)(C)C2=C(C(=O)CCC2)C1(C)C (stereo not given) | -1.87% (inactive) | 
